# Pol iota inh: blocks human DNA polymerase iota activity. Q9UNA4. Pol iota fluorescent replication assay, 10 min. Potency, µM (highest dose often 115 µM), most hits filed as inhibitors. 1% of 390,000 active. AID 588590
# Target sequence (Q9UNA4 whole entry, looked up): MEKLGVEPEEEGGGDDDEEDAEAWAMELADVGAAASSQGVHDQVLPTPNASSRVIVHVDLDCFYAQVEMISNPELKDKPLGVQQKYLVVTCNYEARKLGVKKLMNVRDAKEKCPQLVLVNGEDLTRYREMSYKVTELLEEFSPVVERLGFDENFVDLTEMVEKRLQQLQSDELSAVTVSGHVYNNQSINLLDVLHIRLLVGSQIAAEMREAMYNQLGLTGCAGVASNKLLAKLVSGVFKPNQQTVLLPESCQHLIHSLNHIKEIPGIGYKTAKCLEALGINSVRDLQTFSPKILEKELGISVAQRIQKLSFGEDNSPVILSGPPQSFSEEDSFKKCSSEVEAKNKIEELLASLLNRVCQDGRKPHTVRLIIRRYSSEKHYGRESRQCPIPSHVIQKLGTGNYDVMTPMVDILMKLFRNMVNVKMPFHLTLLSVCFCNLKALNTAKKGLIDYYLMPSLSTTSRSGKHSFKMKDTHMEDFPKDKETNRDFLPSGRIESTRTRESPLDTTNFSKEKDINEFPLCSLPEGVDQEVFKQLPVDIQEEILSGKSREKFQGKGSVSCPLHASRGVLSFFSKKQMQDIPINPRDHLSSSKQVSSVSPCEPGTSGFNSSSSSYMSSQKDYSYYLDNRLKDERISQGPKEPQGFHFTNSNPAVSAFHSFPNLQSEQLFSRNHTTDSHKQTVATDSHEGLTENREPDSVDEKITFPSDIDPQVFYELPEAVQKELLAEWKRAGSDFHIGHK
#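 Fluorescent replication assay read twice, at 0 min and 10 min after adding 50 nM (final) substrate. Enzyme (10 nM) and compounds were first incubated 15 min at room temperature; enzyme-free buffer wells were negative controls.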
# Pol beta inh: DNA polymerase beta (human) inhibition. 1.3% of 340,000 active. Potency, µM (titrated, usually from 114 µM), hits mostly inhibitors. Pol beta primer extension/strand displacement, fluorescence kinetic. P06746. AID 485314
#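 Homogeneous kinetic assay of primer extension and strand displacement by 10 nM Pol beta, preincubated 15 min at room temperature with compound before 50 nM substrate (final) was added. Read at 0 and 10 min; four-parameter Hill fit.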
# WRN helicase inh: inhibitors of human WRN helicase; 0.46% of 360,000 active; WRN helicase unwinding, fluorescent forked duplex, kinetic; Potency, µM (series often up to 114 µM), hits mostly inhibitors; AID 651768; Q14191; also: nearly all actives have a fitted effect of over 55% in size
#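 Screening of the MLSMR collection measured strand separation of a quenched forked DNA duplex (100 nM) by 20 nM WRN with 2 mM ATP, all final. Compounds were preincubated with enzyme 15 min at room temperature.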
# POLK inh: DNA polymerase kappa (human) inhibition | Q9UBT6 | 0.53% of 400,000 active | Potency, µM (top dose mostly 107 µM), actives largely listed as inhibitors | AID 588579 | purified Pol kappa, fluorescent DNA synthesis assay, 10 min
#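 Kinetic fluorescence readout at 0 and 10 min followed reaction start with substrate at 50 nM final. Beforehand, enzyme (10 nM Pol kappa) stood 15 min with compound at room temperature; buffer-only wells were negative controls.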
# Pol eta inh: DNA polymerase eta (human) inhibition; Q9Y253; recombinant Pol eta, fluorescent DNA replication assay; Potency, µM (highest dose often 114 µM), usual class: inhibitors; 1.2% of 390,000 active
#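 Fluorescent replication assay: 50 nM final substrate added after a 15 min room-temperature compound preincubation with 10 nM enzyme. Signal taken at 0 min and again at 10 min.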
# Hits are given with their value; . = inactive; ? = inconclusive; / = no result shown; ! = not confirmed by another sample; [ ] = remark or other dose. Sampled rows, rich in hits. Any-hit rate of the full collection: about 2.3%. Calls follow the shape of the dose curve; as a rule, active = well fitted curve in the direction sought with a large enough effect; inconclusive = small, poorly fitted or top-dose-only effect, or another doubt; inactive = no such curve, though single readings can be large; an effect the other way counts as inactive or inconclusive.
SMILES,Pol iota inh,Pol beta inh,WRN helicase inh,POLK inh,Pol eta inh
COc1ccc(C(=O)CC(c2ccccc2)C2C(=O)CCCC2=O)cc1 (stereo unspecified),?,.,.[11.6 µM],.,79µM
COC/C=C/C1=CC2=CC(=O)C(C)(OC(=O)c3cnc4ccccc4n3)C(=O)C2=CN1c1ccccc1 (stereo unspecified),?,?,.,79µM,25µM
CCCn1c(/N=C/c2ccccc2O)nc2ccccc21,.,.,.,.,?
Cn1c2ccccc2c2cc(/C=N/NC(=O)c3ccccc3F)ccc21,?,.,.,.,.
O=C(O)c1ccc(Nc2ncnc3scc(-c4ccccc4)c23)cc1,.,.,.,.,.
C=CCSc1nnc2nc3c(nn12)c1cc(C)ccc1n3CC=C,?,25µM,?,.,?
Cc1cc(/C=C/c2ccnc3ccccc23)ccc1N(C)C,.,/,/,.,/
CCc1cc2c(=O)n(Cc3ccco3)c(SCC(=O)NCC3CCCO3)nc2s1 (stereo unspecified),.,.,.,.,.
CC(C)c1ccc(C2C3=C(CC(c4ccco4)CC3=O)Nc3nc(C(F)(F)F)nn32)cc1 (stereo unspecified),.,/,/,.,/
CCc1ccc(S(=O)(=O)/N=C2\C=C(Nc3ccc(O)cc3)C(=O)c3ccccc32)cc1,13µM,?,.[11.6 µM],.,?
CCCc1ccc(C(=O)NNC(=O)c2ccc(Cl)cc2)cc1,?,32µM,.,.,?
O=C(NCCc1c[nH]c2ccccc12)OCCSS(=O)(=O)O,25µM,.,.,.,.
Nc1nc(Cl)nc2c1ncn2C1OC(CO)C(O)C1F (stereo unspecified),/,/,/,.,/
COCCCNC(=O)c1ccc(Cn2c(=O)c3ccccc3n(CC(=O)Nc3c(C)cccc3C)c2=O)cc1,89µM,50µM,/,.,.
O=C1C2CC=C(Cl)CC2C(=O)N1c1ncn[nH]1 (stereo unspecified),?,28µM,.,.,22µM
Cc1ccc(-c2csc3ncnc(Nc4ccc(C(=O)O)cc4)c23)cc1,.,?,.[11.6 µM],.,79µM!
O=C1CCC[C@@H]2C[C@@]3(C[C@@H]4CCN1[C@H]24)Nc1cc([N+](=O)[O-])ccc1NC3=NCc1ccccc1,.,/,/,.,/
NC(=O)CC(NC(=O)c1ccccc1)c1ccc(NCCCN2CCCC2=O)c([N+](=O)[O-])c1 (stereo unspecified),?,79µM,.,.,.
O=C(c1ccccc1)C(I)(I)N1CCOCC1,.,/,/,.,/
Cc1ccc(CNC(=O)c2c[nH]n3c(=O)c(Cc4ccc(Cl)cc4)c(C)nc23)cc1,.,?,/,.,?
C=CCn1c(SC(C)C#N)nc2ccccc2c1=O (stereo unspecified),.,/,/,.,/
CCCNC(=O)c1ccc(Cn2cc(C(F)(F)F)ccc2=O)cc1,89µM,.,.,.,.
Cc1cc(N2C(=O)C=CC2=O)c([N+](=O)[O-])cc1C,.,.,.,.,.
Cc1ccccc1C(=O)NC(CC(C)C)C(=O)OCc1cc(=O)n2cc(Br)ccc2n1 (stereo unspecified),.,.,.,.,.
COc1cc(/C=N/NC(=O)c2cc(-c3ccccc3Cl)nc3ccccc23)cc(OC)c1O,.,/,.,.,.
SMILES,Pol iota inh,Pol beta inh,WRN helicase inh,POLK inh,Pol eta inh
COc1ccc(NC(=O)CSc2nnc(-c3ccco3)c(-c3ccco3)n2)cc1OC,?,.,.,?,50µM
Cc1ccc2c(c1)ncc[n+]2CC(=O)c1ccc(F)cc1,.,/,/,.,/
O=C(Cc1ccccc1)Nc1cccc(N2C(=O)C=CC2=O)c1,.,.,45µM,.,.
CCOc1ccc(N2CSC3=C(C#N)C(c4ccco4)CC(=O)N3C2)cc1 (stereo unspecified),.,25µM,.,.,.
O=C(Cn1cc(C(=O)c2ccncc2)c(=O)c2cc(F)ccc21)Nc1ccc(Cl)cc1,.,.,/,.,.
OC1OC[C@@H](O)[C@@H](O)[C@@H]1O (stereo partly specified),/,/,/,.,/
Cc1cc(C)c2nc(N3CCCN(C(=O)c4ccco4)CC3)c(C#N)cc2c1,.,40µM,.,.,?
CC(=O)Nc1cccc(-n2cc3c(c2-c2ccccc2Cl)c(=O)n(C)c(=O)n3C)c1,?,.,/,89µM,.
O=C(O)c1ccc(CSc2nc(-c3ccc(Cl)cc3)cc(C(F)(F)F)n2)cc1,?,89µM,.,.,.
NC(=O)C[C@H]1NC(=O)[C@H](CCC(=O)O)NC(=O)c2cc([N+](=O)[O-])cc(I)c2NCCC[C@@H](C(N)=O)NC1=O,?,.,.,?,35µM
O=C(OCc1cc(=O)n2nc(-c3cccs3)sc2n1)c1ccccc1Cl,?,35µM,/,?,?
CSc1cccc(NC(=O)C2CCN(S(=O)(=O)c3ccc4c(c3)CCCN4C(=O)C3CCC3)CC2)c1,.,.,/,.,.
COc1ccccc1Nc1nn2c(=O)c3ccc(C(=O)NCCc4ccccc4)cc3nc2s1,.,?,/,.,79µM
O=C1CSC(=S)N1N=Cc1ccccc1O,?,/,22µM,?,?
COc1cc(C(c2c(C)[nH][nH]c2=O)c2c(C)[nH][nH]c2=O)ccc1OC(=O)c1cccc([N+](=O)[O-])c1,10µM,.,.,.,.
Cc1ccc(/C=C/C(=O)N2CCC(c3nc4ccccc4o3)CC2)cc1,.,.,/,.,.
CCc1ccc(OCC(=O)NNC(=O)c2cc3ccccc3o2)cc1,.,25µM,?,.,.
COc1ccccc1NC(=O)CSc1nc(-c2ccccc2F)nc2cc(=O)[nH]n12,?,?,/,.,.
CCCCCCCCn1c2c(c(=N)c3ccccc31)CCC2,.,.,.,.,.
COc1cc(C(=O)O)ccc1OC(C)=O,89µM,.,.,.,.
Cc1ccc(NCc2cccn2-c2nnc(N3CCC(C(=O)NCc4ccc(F)cc4)CC3)s2)cc1,.,.,/,.,/
Cc1ccc(C(C)C)c(OCCSc2nc(-c3ccccc3F)nc3cc(=O)[nH]n23)c1,?,16µM,/,.,?
COc1cc(C(c2c(C)[nH][nH]c2=O)c2c(C)[nH][nH]c2=O)ccc1OS(=O)(=O)c1ccccc1,10µM,.,.,.,.
CCc1cccc2sc(N(CCCN3CCOCC3)C(=O)CS(=O)(=O)c3ccccc3)nc12,89.1µM,/,.,.,.
O=C(/C=C/c1ccco1)NCc1ccc2c(c1)OCO2,.,20µM,.,.,.
SMILES,Pol iota inh,Pol beta inh,WRN helicase inh,POLK inh,Pol eta inh
NC(=S)n1[nH]c(-c2ccc([N+](=O)[O-])cc2)c(N=Nc2cccc(Cl)c2)c1=O,20µM,?,.,?,40µM
Cc1ccccc1NC(=O)/C(C#N)=C\c1cc(C)n(-c2ccc(C(=O)O)cc2)c1C,.,?,.[11.6 µM],.,22µM
CCNc1nc(C#N)nc(Nc2ccccc2)n1,.,/,/,.,/
CC(=O)c1c(C)oc2ccc(NS(=O)(=O)c3ccc(O)c(C(=O)O)c3)cc12,?,?,.,.,25µM
O=C(C[N+]12CN3CN(CN(C3)C1)C2)c1ccc(Cl)cc1,.,/,/,.,/
COC(=O)N1CCN(/[N+]([O-])=N/Oc2ccc([N+](=O)[O-])cc2[N+](=O)[O-])CC1,?,/,/,.,/
CCS(=O)(=O)Nc1cccc(-c2cn3c(n2)SCC3)c1,.,.,.,.,.
Cc1ccc(C)c(N2CCN(S(=O)(=O)c3ccc4c(c3)CCN4C(=O)CCC(=O)O)CC2)c1,.,.,.,.,.
COc1cccc(C2C(C(=O)Nc3nc4ccccc4s3)=C(C)NC3=C2C(=O)CC(C)(C)C3)c1OC (stereo unspecified),.,.,.,.,.
